Most compounds without a hit are left out; they make up all but 1.4% or so of the library.
HTR5A inv ag: HTR5A inverse agonism, opioid heterodimer counter-screen; 0.083% of 340,000 active; inhibition, % at 9.3 µM; P47898; HTR5A cell line, luminescence; in the data active means inhibition mostly above about 23%, no sharp cut-off; inactive means mostly below about 18%
MIN6 prolif: induces beta-cell replication in MIN6 cells; MIN6 cells proliferation, ATPlite luminescence, 48 h; cells starved in 0.2% serum; 100% = growth in 10% serum; proliferation, % at 10 µM; 0.29% of 330,000 active; AID 2380;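 active means compounds whose signal lies at least 3.5 SD above the mean of all wells on their plate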
MOR-DOR ag: OPRM1-OPRD1 heterodimerization agonism | P35372+P41143 | cells, luminescence | activation, % at 9.3 µM | 0.3% of 340,000 active
Target sequence (P35372 whole entry, looked up): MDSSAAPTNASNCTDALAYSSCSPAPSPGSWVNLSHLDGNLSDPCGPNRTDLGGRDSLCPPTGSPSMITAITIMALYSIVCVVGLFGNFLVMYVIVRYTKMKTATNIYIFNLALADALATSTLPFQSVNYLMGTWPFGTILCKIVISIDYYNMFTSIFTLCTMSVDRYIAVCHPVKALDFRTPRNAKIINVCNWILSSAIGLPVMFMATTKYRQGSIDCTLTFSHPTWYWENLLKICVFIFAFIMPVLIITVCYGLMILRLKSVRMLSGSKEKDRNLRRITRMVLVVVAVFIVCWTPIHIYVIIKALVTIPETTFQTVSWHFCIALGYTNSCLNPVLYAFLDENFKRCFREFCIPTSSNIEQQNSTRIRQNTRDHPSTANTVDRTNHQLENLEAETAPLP
Target sequence (P41143 whole entry, looked up): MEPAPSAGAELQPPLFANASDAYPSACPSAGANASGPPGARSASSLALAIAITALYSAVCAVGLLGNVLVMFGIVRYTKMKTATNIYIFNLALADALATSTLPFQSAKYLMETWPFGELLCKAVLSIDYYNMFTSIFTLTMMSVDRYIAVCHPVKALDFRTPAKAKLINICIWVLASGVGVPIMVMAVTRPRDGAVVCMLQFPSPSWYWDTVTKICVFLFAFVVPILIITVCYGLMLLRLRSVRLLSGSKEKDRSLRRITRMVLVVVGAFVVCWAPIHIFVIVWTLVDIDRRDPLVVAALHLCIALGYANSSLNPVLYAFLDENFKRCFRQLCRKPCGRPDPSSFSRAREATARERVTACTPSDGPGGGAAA
pCIP destab: compounds decreasing mouse p/CIP protein stability; F442A p/CIP-EGFP cells, EGFP fluorescence, 16 h; AID 1984; decrease of EGFP signal, % at 10 µM; 0.01% of 290,000 active;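 active means EGFP signal decrease of at least 30% at 10 µM or well 3 SD below plate mean, unless failing retest; inactive means the rest, including hits failing retest or dose response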
HTR5A ag: HTR5A agonism, opioid heterodimer counter-screen | HTR5A agonist assay, luminescence, cell-based | activation, % at 9.3 µM | 0.61% of 340,000 active; in the data active means activation mostly above about 9.5%, no sharp cut-off; inactive means mostly below about 7.6%
OPRM1-OPRD1 inv: inverse agonists of human mu-delta opioid receptor heterodimerization | cell-based MOR-DOR heterodimer luminescence, inverse agonism | inhibition, % at 9.3 µM | 0.21% of 340,000 active; in the data active means inhibition above about 22%, passing the limit was not always enough
MOR-DOR ag conf: OPRM1-OPRD1 heterodimer agonism, confirmation | shares compounds with MOR-DOR ag | cells, MOR-DOR heterodimerization, luminescence complementation | activation, % at 9.3 µM | 45% of 830 active | AID 504904
HTR5A ag ctr2: HTR5A agonism, opioid heterodimer counter-screen | shares compounds with MOR-DOR ag | HTR5A agonist counterscreen, cell luminescence | activation, % at 9.3 µM | 8% of 830 active; in the data active means activation above about 17%
Of the large screens only hits and unclear results are named; the others gave an inactive call (follow-up assays come after a bar, where shown). Unless noted, no stated cut-off is given here; in the data, active means activation above about 18%; inactive means the rest.

CCn1cc(CN2CCCC(C(=O)Nc3ccc(-c4nc5ccccc5[nH]4)cc3)C2)c(C)n1 (stereo unspecified)	MOR-DOR ag 31 | MOR-DOR ag conf inactive | HTR5A ag ctr2 inactive
Cc1cccc(NC(=O)c2cc(S(=O)(=O)N(C)c3ccc(F)cc3)ccc2Cl)n1	none (no result: pCIP destab)
COCCN(C(=O)c1cc(CN2C(=O)c3ccccc3C2=O)ccc1OC)c1c(N)n(CC(C)C)c(=O)[nH]c1=O	none (no result: MIN6 prolif, pCIP destab)
Oc1ccc(Oc2ccc3c(C(F)(F)F)cc(C(F)(F)F)nc3n2)cc1	MOR-DOR ag 20 | MOR-DOR ag conf 82 | HTR5A ag ctr2 inactive
CC(C)(C)c1ccc(C(=O)Nn2cnnc2)cc1	none
CN(C)CCCN(C(=O)c1ccc(S(=O)(=O)N2CCCCCC2)cc1)c1nc2c(F)cc(F)cc2s1	MOR-DOR ag 55 (no result: pCIP destab) | MOR-DOR ag conf 111 | HTR5A ag ctr2 inactive
C/C(=N\NC(=O)c1nnn(-c2nonc2N)c1-c1cccs1)c1cccc(O)c1	none
O=C(NC1CCN(Cc2ccc(Cl)cc2Cl)CC1)c1ccccc1	MOR-DOR ag 18 | MOR-DOR ag conf 26 | HTR5A ag ctr2 inactive
COc1ccc(N2C(=O)c3ccccc3NC2c2ccc(OC)c(CSc3ccccn3)c2)cc1 (stereo unspecified)	none
COc1cc(N)c(Cl)cc1C(=O)OCC(=O)NCC1CCCO1 (stereo unspecified)	none (no result: pCIP destab)
COc1cc(CNc2ccc(O)cc2)cc(Br)c1OCc1ccccc1F	MOR-DOR ag 28 | MOR-DOR ag conf inactive | HTR5A ag ctr2 inactive
O=C(OCC(=O)N1CCc2ccccc21)c1c2c(nc3ccccc13)CCCC2	none
COc1ccc(CN2CCc3c([nH]c4ccccc34)C2)c(OC)c1C	MOR-DOR ag 70 | MOR-DOR ag conf 38 | HTR5A ag ctr2 inactive
Cc1cc(C)c(-c2cc(C(=O)Nc3cc(C)ccc3C)[nH]n2)c(O)c1	MOR-DOR ag 20 | MOR-DOR ag conf inactive | HTR5A ag ctr2 inactive
COc1ccc(C(=O)N2CCCN(C)CC2)cc1S(=O)(=O)N(C)Cc1ccccc1	none (no result: pCIP destab)
NC1=NC2(CCN(Cc3ccccc3)CC2)n2c(nc3ccccc32)N1	MOR-DOR ag 50 | MOR-DOR ag conf 28 | HTR5A ag ctr2 inactive
Cc1nn(-c2ccccc2)c(Cl)c1C(=O)NCC(=O)O	none
O=C(C[C@H]1C/C=C\C[C@H](NC(=O)OCC2c3ccccc3-c3ccccc32)C(=O)O[C@H](c2ccccc2)CNC1=O)N[C@H](CO)Cc1ccccc1	MOR-DOR ag 239, HTR5A ag 21 (no result: pCIP destab) | MOR-DOR ag conf inactive | HTR5A ag ctr2 inactive
COC(=O)C(Cc1cccc(C)n1)(c1ccccc1)c1ccccc1	MOR-DOR ag 113 (no result: MIN6 prolif) | MOR-DOR ag conf 153 | HTR5A ag ctr2 inactive
CCOc1ccc(S(=O)(=O)Nc2cccc(C(=O)NCC(c3ccccc3)N(C)C)c2)cc1 (stereo unspecified)	MOR-DOR ag 58 (no result: pCIP destab) | MOR-DOR ag conf 52 | HTR5A ag ctr2 inactive
CCOC(=O)C1(CC2CCCCO2)CCN(Cc2nccn2-c2ccc(OC)cc2)CC1 (stereo unspecified)	none
CN1CCN(c2nc(-c3ccncc3)nc3ccccc23)CC1	none
CCOc1ccc(NC(=S)N2CCCN(Cc3cccc(Cl)c3)C2)cc1	none
COc1ccc(-c2sc3ccc(N4CCOCC4)cc3c2C#CCO)cc1	none (no result: pCIP destab)
O=[N+]([O-])c1ccc(N2CCN(Cc3ccc(Br)o3)CC2)cc1	none
O=C(c1cccc(S(=O)(=O)N2CCc3ccccc32)c1)N1CCCC(C(F)(F)F)C1 (stereo unspecified)	none (no result: pCIP destab)
CC(=O)c1ccc(S(=O)(=O)NCc2ccc(C(=O)NCC(c3ccccc3)N(C)C)cc2)cc1 (stereo unspecified)	MOR-DOR ag 55 | MOR-DOR ag conf 49 | HTR5A ag ctr2 inactive
CN(C)CCCN(C(=O)c1ccc(S(=O)(=O)N2CCc3ccccc3C2)cc1)c1nc2c(F)cccc2s1	MOR-DOR ag 107 | MOR-DOR ag conf inactive | HTR5A ag ctr2 inactive
CCOC(=O)C1(CC2CCCCO2)CCN(Cc2nc3ccccc3[nH]2)CC1 (stereo unspecified)	MOR-DOR ag 29 | MOR-DOR ag conf 27 | HTR5A ag ctr2 inactive
COc1ccc(NS(=O)(=O)c2cccc(C(=O)NCC(c3ccccc3OC)N3CCCC3)c2)cc1 (stereo unspecified)	none (no result: pCIP destab)
Cc1nn(Cc2ccccc2)c(C)c1CNC(=O)[C@H](C)N=C1NS(=O)(=O)c2ccccc21	none (no result: MIN6 prolif, pCIP destab)
CC(C)N(Cc1ccccc1)C(=O)CN1c2cccc3cccc(c23)S1(=O)=O	MOR-DOR ag 19 (no result: pCIP destab) | MOR-DOR ag conf inactive | HTR5A ag ctr2 inactive
COc1cc(C(=O)N(CCc2ccccc2)C2=CC3CCC(C2)N3C)cc(OC)c1OC (stereo unspecified)	MOR-DOR ag 18 | MOR-DOR ag conf inactive | HTR5A ag ctr2 inactive
CCNC(=O)N(C)C[C@H]1N[C@@](CC)(C(=O)OC)[C@H]2C(=O)N(C)C(=O)[C@@H]12	none (no result: pCIP destab)
Nc1ccc(C(=O)OCC(=O)c2cccc([N+](=O)[O-])c2)cc1	none
Cc1ccc2c(Cl)c(Cc3ccccc3)c(=S)[nH]c2n1	MOR-DOR ag 21 (no result: MIN6 prolif, pCIP destab) | MOR-DOR ag conf 35 | HTR5A ag ctr2 inactive
COc1ccc(C(CNC(=O)c2cccc(NS(=O)(=O)c3ccccc3)c2)N(C)C)cc1 (stereo unspecified)	MOR-DOR ag 46 | MOR-DOR ag conf 29 | HTR5A ag ctr2 inactive
COc1ccc(NC(=O)CSc2nc3nc(C)cc(C)n3n2)cc1	none
CCCCCCCN(c1ccccc1)[C@@H]1C[C@H]2CCCC(=O)N3CC[C@@H](C1)[C@@H]23	MOR-DOR ag 19 (no result: MIN6 prolif, pCIP destab) | MOR-DOR ag conf inactive | HTR5A ag ctr2 inactive
CCC(C)(C)NC(=O)C(c1sccc1C)N(Cc1ccco1)C(=O)c1csnn1 (stereo unspecified)	none
CC(C)n1ncc2c(C(=O)N3CCN(Cc4ccc(Br)s4)CC3)cc(C3CC3)nc21	none (no result: pCIP destab)
O=C(NC1CCCc2ccccc21)c1cccc(F)c1 (stereo unspecified)	none (no result: MIN6 prolif, pCIP destab)
Nc1ccccc1-c1ccc([N+](=O)[O-])cc1	none (no result: MIN6 prolif, pCIP destab)
COc1ccc(NC(=O)CSc2c3c(nc4cc(Cl)ccc24)CCCC3)cc1OC	none
CC1(C)Cc2c(c(=S)nc(-c3ccccc3)n2Cc2cccnc2)CO1	none
O=C(Nc1ccccn1)c1cc(-c2cccnc2)nc2ccc(Br)cc12	MOR-DOR ag 33 | MOR-DOR ag conf 20 | HTR5A ag ctr2 inactive
COc1ccc(C2NCCc3c2[nH]c2ccccc32)cc1COc1ccc(F)cc1 (stereo unspecified)	MOR-DOR ag 20 | MOR-DOR ag conf 24 | HTR5A ag ctr2 inactive
O=C1Nc2ccc(Br)cc2/C1=C/C(=O)c1ccccc1	MOR-DOR ag 18 (no result: MIN6 prolif, pCIP destab) | MOR-DOR ag conf inactive | HTR5A ag ctr2 inactive

Source: PubChem
